The structures appear in SMILES notation. Activity calls are given as the source filed them. The calls were made as follows: active = hit-call score of the fitted dose curve at least 0.9, where 1 is the maximum; inactive = score below 0.9.

Common to all, as to conditions: mRNA level, 48 h; actives raise or lower the signal
Read-out in assay [1]: Paternally Expressed 10 (PEG10), PEG10 (gene 23089)
The assay can be described thus: LTEA_HepaRG_PEG10: Life Technologies and Expression Analysis (LTEA) Assay for Paternally Expressed 10 (PEG10) using HepaRG (AID 2283520).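 As to AC50: differentiated HepaRG human liver cells in serum-free induction medium with 0.5% DMSO; PEG10 transcript by qRT-PCR normalised to ACTB GAPDH and POLR2A.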 The gist of the method: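 Human HepaRG cultures are dosed for 48 h across an eight-point half-log series starting at 100 uM, with 0.5% DMSO as vehicle and baseline. Gain or loss of PEG10 transcript is measured by qRT-PCR and fitted in both directions.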

Read-out in assay [2]: Nuclear factor NF-kappa-B p105 subunit (Homo sapiens) (UniProt P19838)
The experiment in a line: LTEA_HepaRG_NFKB1: Life Technologies and Expression Analysis (LTEA) Assay for Nuclear Factor Kappa B Subunit 1 (NFKB1) using HepaRG (AID 2283521). A digest of the protocol: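 HepaRG, 48 h exposure; 8-pt half-log series from 100 uM in 0.5% DMSO; duplicates. Readout: NFKB1 mRNA by qRT-PCR (Fluidigm arrays), housekeeping-normalized. Gain/loss fit vs DMSO baseline.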

Read-out in assay [3]: Protein phosphatase 2A (PPP2R4), PTPA (gene 5524)
The experiment in a line: LTEA_HepaRG_PPP2R4: Life Technologies and Expression Analysis (LTEA) Assay for Protein phosphatase 2A (PPP2R4) using HepaRG (AID 2283522). A digest of the protocol:
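Cells were plated, cultured 48 h, switched to serum-free induction medium, then dosed for 48 h (8 points, max 100 uM, 0.5% DMSO). RNA was isolated and PPP2R4 expression measured by TaqMan qRT-PCR.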

Read-out in assay [4]: Phosphatase and tensin (PTEN), PTEN (gene 5728)
The assay can be described thus: LTEA_HepaRG_PTEN: Life Technologies and Expression Analysis (LTEA) Assay for Phosphatase and tensin (PTEN) using HepaRG (AID 2283523). The gist of the method:
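HepaRG, 48 h exposure, 8-pt half-log series from 100 uM top, 0.5% DMSO vehicle, duplicates. Readout: Fluidigm qRT-PCR of PTEN transcript; housekeeping normalization (ACTB, GAPDH, POLR2A). Gain or loss fitted relative to DMSO baseline.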

Read-out in assay [5]: solute carrier (SLC22A1), SLC22A1 (gene 6580)
The assay can be described thus: LTEA_HepaRG_SLC22A1: Life Technologies and Expression Analysis (LTEA) Assay for solute carrier (SLC22A1) using HepaRG (AID 2283524).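 As to AC50: differentiated human HepaRG liver cells in serum-free induction medium.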 The gist of the method:
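qRT-PCR readout (TaqMan, Fluidigm arrays) of SLC22A1 transcript, normalized to three housekeeping genes; bidirectional curve fit relative to 0.5% DMSO vehicle. Differentiated human HepaRG cells, 48 h chemical exposure, top concentration 100 uM, half-log steps, eight points.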

Read-out in assay [6]: Nuclear factor erythroid 2-related factor 2 (Homo sapiens) (UniProt Q16236)
The experiment in a line: LTEA_HepaRG_NFE2L2: Life Technologies and Expression Analysis (LTEA) Assay for Nuclear factor erythroid 2-related factor 2 (NFE2L2) Transcription Factor using HepaRG (AID 2283527). A digest of the protocol: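 HepaRG, 48 h dosing, 8-pt half-log series from 100 uM in 0.5% DMSO, duplicates. Read-out: NFE2L2 mRNA by qRT-PCR (ACTB/GAPDH/POLR2A normalization). Bidirectional curve fit vs DMSO baseline.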

Read-out in assay [7]: succinate dehydrogenase complex iron sulfur subunit B (SDHB), SDHB (gene 6390)
The experiment in a line: LTEA_HepaRG_SDHB: Life Technologies and Expression Analysis (LTEA) Assay for succinate dehydrogenase complex iron sulfur subunit B (SDHB) using HepaRG (AID 2283528). A digest of the protocol:
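Readout is SDHB transcript level by qRT-PCR, normalised to three housekeeping genes and fitted bidirectionally against 0.5% DMSO vehicle. Human HepaRG cells were treated for 48 h at up to 100 uM.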

Read-out in assay [8]: solute carrier (SLCO1B1), SLCO1B1 (gene 10599)
The experiment in a line: LTEA_HepaRG_SLCO1B1: Life Technologies and Expression Analysis (LTEA) Assay for solute carrier (SLCO1B1) using HepaRG (AID 2283530). The gist of the method: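 HepaRG, serum-free induction medium, 48 h dosing, 8-pt half-log from 100 uM, 0.5% DMSO vehicle, duplicates. Readout: SLCO1B1 mRNA, qRT-PCR, ACTB/GAPDH/POLR2A normalization; up or down fit vs DMSO.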

Read-out in assay [9]: sulfotransferase 2A1 (SULT2A1), SULT2A1 (gene 6822)
The assay can be described thus: LTEA_HepaRG_SULT2A1: Life Technologies and Expression Analysis (LTEA) Assay for sulfotransferase 2A1 (SULT2A1) using HepaRG (AID 2283531). The gist of the method: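 Transcript levels of SULT2A1, quantified by qRT-PCR and normalized to three housekeeping genes, serve as the readout. Human HepaRG cultures receive test chemicals for 48 h at up to 100 uM in half-log steps, with 0.5% DMSO vehicle.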

Read-out in assay [10]: Transforming Growth Factor (TGFA), TGFA (gene 7039)
The assay can be described thus: LTEA_HepaRG_TGFA: Life Technologies and Expression Analysis (LTEA) Assay for Transforming Growth Factor (TGFA) using HepaRG (AID 2283532). A digest of the protocol:
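qRT-PCR read-out of TGFA transcript, normalized to three housekeeping genes, fitted bidirectionally against 0.5% DMSO baseline. Human HepaRG cultures received chemicals for 48 h at eight half-log concentrations, top 100 uM.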

Read-out in assay [11]: Transforming Growth Factor (TGFB1), TGFB1 (gene 7040)
The experiment in a line: LTEA_HepaRG_TGFB1: Life Technologies and Expression Analysis (LTEA) Assay for Transforming Growth Factor (TGFB1) Transporter using HepaRG (AID 2283533). A digest of the protocol:
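HepaRG, 48 h post-plating, switched to serum-free induction medium; chemicals 100 uM top, half-log, 8 pts, 0.5% DMSO, dup; 48 h exposure; RNA → Fluidigm TaqMan qRT-PCR; norm ACTB/GAPDH/POLR2A; bidirectional fit vs DMSO.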

Read-out in assay [12]: TIMP1, TIMP1 (gene 7076)
The experiment in a line: LTEA_HepaRG_TIMP1: Life Technologies and Expression Analysis (LTEA) Assay for TIMP1 using HepaRG (AID 2283534). A digest of the protocol:
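Readout is TIMP1 mRNA level measured by qRT-PCR and normalized to three housekeeping genes. Human HepaRG cells were treated for 48 h in duplicate at eight concentrations up to 100 uM (0.5% DMSO); gain or loss fitted against DMSO.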

Read-out in assay [13]: Tumor necrosis factor receptor 1 (TNFRSF1A), TNFRSF1A (gene 7132)
The assay can be described thus: LTEA_HepaRG_TNFRSF1A: Life Technologies and Expression Analysis (LTEA) Assay for Tumor necrosis factor receptor 1 (TNFRSF1A) using HepaRG (AID 2283535). The gist of the method: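 Read-out is TNFRSF1A transcript level by TaqMan qRT-PCR, normalized to three housekeeping genes, scored as gain or loss of signal versus 0.5% DMSO. Human HepaRG cells received test chemicals for 48 h at up to 100 uM (half-log series).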

Read-out in assay [14]: Thyroid Hormone Responsive (THRSP), THRSP (gene 7069)
The assay can be described thus: LTEA_HepaRG_THRSP: Life Technologies and Expression Analysis (LTEA) Assay for Thyroid Hormone Responsive (THRSP) using HepaRG (AID 2283536). A digest of the protocol: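 qRT-PCR read-out (Fluidigm TaqMan), housekeeping-normalized (ACTB/GAPDH/POLR2A). HepaRG, 48 h chemical exposure, 8-pt half-log series from 100 uM in 0.5% DMSO, duplicates. Bidirectional curve fit vs 0.5% DMSO baseline.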

Read-out in assay [15]: Cellular tumor antigen p53 (Homo sapiens) (UniProt P04637)
The assay can be described thus: LTEA_HepaRG_TP53: Life Technologies and Expression Analysis (LTEA) Assay for Tumor Protein P53 (TP53) using HepaRG (AID 2283537). The gist of the method:
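Read-out is TP53 transcript level by microfluidic qRT-PCR, normalised to three housekeeping genes and fitted bidirectionally against DMSO. Human HepaRG cells received compounds for 48 h, highest concentration 100 uM.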

Read-out in assay [16]: UDP glucuronosyltransferase (UGT1A1), UGT1A1 (gene 54658)
The assay can be described thus: LTEA_HepaRG_UGT1A1: Life Technologies and Expression Analysis (LTEA) Assay for UDP glucuronosyltransferase (UGT1A1) using HepaRG (AID 2283538). A digest of the protocol: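 Cells are plated, cultured 48 h, switched to serum-free induction medium, then dosed 48 h at eight concentrations (max 100 uM, 0.5% DMSO). RNA is isolated and UGT1A1 expression measured by qRT-PCR; changes versus DMSO are fitted in both directions.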

Read-out in assay [17]: UDP glucuronosyltransferase (UGT1A6), UGT1A6 (gene 54578)
The experiment in a line: LTEA_HepaRG_UGT1A6: Life Technologies and Expression Analysis (LTEA) Assay for UDP glucuronosyltransferase (UGT1A6) using HepaRG (AID 2283539). A digest of the protocol: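 HepaRG, 48 h post-plating switch to serum-free induction medium; chemical 48 h, 100 uM top, half-log x8, duplicate, 0.5% DMSO. Phenobarbital 1mM induction control. UGT1A6 mRNA by TaqMan qRT-PCR; gain/loss fit vs DMSO.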

Read-out in assay [18]: Pyruvate Dehydrogenase Kinase 4 (PDK4), PDK4 (gene 5166)
The experiment in a line: LTEA_HepaRG_PDK4: Life Technologies and Expression Analysis (LTEA) Assay for Pyruvate Dehydrogenase Kinase 4 (PDK4) using HepaRG (AID 2283525). The gist of the method: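 HepaRG (human liver line), 48 h chemical exposure, 8-pt half-log CRC top 100 uM, 0.5% DMSO vehicle, duplicates. Readout: TaqMan qRT-PCR of PDK4 mRNA, housekeeping-normalized; gain/loss fit relative to DMSO baseline.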

Sequence of Nuclear factor erythroid 2-related factor 2 (Homo sapiens) (Q16236 whole entry, looked up): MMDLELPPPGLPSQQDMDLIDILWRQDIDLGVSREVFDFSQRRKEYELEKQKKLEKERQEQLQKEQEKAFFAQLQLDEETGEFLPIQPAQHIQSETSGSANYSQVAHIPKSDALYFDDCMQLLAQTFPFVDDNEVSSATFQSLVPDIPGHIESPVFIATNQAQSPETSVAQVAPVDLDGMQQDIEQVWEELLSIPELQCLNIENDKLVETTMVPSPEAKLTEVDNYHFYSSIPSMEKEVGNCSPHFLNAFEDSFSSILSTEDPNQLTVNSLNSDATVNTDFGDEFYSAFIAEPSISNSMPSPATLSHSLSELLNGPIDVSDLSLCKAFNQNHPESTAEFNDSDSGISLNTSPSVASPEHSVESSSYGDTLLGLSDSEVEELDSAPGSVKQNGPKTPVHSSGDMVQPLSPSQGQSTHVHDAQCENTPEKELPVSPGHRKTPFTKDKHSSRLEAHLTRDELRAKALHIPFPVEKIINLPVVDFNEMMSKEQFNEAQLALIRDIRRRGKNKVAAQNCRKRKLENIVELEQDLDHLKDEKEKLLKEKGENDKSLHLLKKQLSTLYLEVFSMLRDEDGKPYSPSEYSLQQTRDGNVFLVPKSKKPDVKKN
Sequence of Cellular tumor antigen p53 (Homo sapiens) (P04637 whole entry, looked up): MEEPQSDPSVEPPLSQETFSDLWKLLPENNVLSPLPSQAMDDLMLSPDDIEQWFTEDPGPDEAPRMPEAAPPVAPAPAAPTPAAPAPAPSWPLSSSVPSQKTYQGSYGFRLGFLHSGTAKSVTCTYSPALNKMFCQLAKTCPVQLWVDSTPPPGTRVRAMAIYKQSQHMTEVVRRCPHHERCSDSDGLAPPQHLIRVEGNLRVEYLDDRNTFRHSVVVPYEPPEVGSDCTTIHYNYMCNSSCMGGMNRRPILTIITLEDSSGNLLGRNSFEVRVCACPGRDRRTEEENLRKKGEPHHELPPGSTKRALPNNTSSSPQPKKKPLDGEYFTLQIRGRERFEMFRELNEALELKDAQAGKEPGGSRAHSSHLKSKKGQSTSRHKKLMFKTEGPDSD
Sequence of Nuclear factor NF-kappa-B p105 subunit (Homo sapiens) (P19838 whole entry, looked up): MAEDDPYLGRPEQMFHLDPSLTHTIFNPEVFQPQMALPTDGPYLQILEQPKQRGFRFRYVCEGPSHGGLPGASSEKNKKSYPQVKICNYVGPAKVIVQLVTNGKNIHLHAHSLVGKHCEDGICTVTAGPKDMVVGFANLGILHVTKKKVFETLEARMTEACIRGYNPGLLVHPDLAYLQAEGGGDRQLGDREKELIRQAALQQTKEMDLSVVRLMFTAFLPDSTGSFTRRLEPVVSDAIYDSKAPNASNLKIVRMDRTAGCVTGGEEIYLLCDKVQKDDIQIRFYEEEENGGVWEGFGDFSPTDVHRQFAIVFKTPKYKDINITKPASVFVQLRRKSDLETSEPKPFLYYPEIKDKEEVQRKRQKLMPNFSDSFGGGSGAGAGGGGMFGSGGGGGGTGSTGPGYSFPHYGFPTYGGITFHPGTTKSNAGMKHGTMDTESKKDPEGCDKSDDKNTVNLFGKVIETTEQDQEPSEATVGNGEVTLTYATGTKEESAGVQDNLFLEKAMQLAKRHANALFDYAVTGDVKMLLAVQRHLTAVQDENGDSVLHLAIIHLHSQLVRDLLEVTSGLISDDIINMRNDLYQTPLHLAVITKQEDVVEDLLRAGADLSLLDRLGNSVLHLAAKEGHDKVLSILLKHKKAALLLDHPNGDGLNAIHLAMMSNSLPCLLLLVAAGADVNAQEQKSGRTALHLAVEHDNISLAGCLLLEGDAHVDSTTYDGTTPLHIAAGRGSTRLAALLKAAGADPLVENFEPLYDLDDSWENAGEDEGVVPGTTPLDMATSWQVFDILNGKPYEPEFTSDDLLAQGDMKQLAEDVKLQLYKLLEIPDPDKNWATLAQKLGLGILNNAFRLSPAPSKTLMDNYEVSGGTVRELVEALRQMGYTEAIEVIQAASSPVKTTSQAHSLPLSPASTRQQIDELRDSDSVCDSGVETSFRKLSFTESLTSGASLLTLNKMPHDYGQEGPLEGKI

As to `COc1cc(C(=O)NC2CCN(C)CC2)ccc1Nc1ncc2c(n1)N(C1CCCC1)CC(F)(F)C(=O)N2C`, the result in assay [1] and in [10] was inactive. Also, the AC50 (commonly the concentration at which the activity in the assay is half-maximal) was 11.7 µM (active) in assay [2]; 11.9 µM (active) in assay [3]; 12 µM (active) in assay [4]; 5.56 µM (active) in [5]; 25.4 µM (active) in [6]; 12.7 µM (active) in assay [7]. For the same compound, the AC50 in [8] was 7.47 µM (active); in assay [9], 11.6 µM (active); in assay [11], 3.64 µM (active); in assay [12], 11.9 µM (active); in [13], 4.65 µM (active); in assay [14] it was 0.923 µM (active). Further, the AC50 was 8 µM (active) in assay [15], 21 µM (active) in assay [16] and 8.85 µM (active) in assay [17].

For the compound `CN(C[C@@H](CC[N+]12CCC(C3CCCCC3)(CC1)CC2)c1ccc(Cl)c(Cl)c1)C(=O)c1cc(C(F)(F)F)cc(C(F)(F)F)c1`, the concentration at half-maximal activity (AC50) in [1] is 28.7 µM (active); in [2], 89.7 µM (active); in assay [3], 76.2 µM (active); in assay [4] it was 71.1 µM (active); in assay [5] it was 22.4 µM (active); in assay [7] it was 68.8 µM (active). The concentration at half-maximal activity (AC50) in assay [8] was 33.9 µM (active); in assay [9] it was 68 µM (active); in assay [10], 50 µM (active); in assay [11], 12.3 µM (active); in [12], 68.7 µM (active); in assay [14], 4.72 µM (active). Also, the concentration at half-maximal activity (AC50) in assay [16] is 6.65 µM (active); in assay [17], 1.66 µM (active). Also, the compound was called inactive in assay [6], in assay [13] and in [15].

Consider `CCO[Si](CCCNC(N)=O)(OCC)OCC`, for which the call in assay [1], in [3], in assay [4], in [5], in [18] and in assay [6] was inactive. In addition, the compound was called inactive in assay [7], in assay [8], in assay [9], in assay [10], in [11] and in [12]. Moreover, the call in assay [13], in assay [14], in [15], in [16] and in assay [17] was inactive.

For the origin of these results see PubChem BioAssay (EPA / NIEHS).
